# Assay results published in the antibiotic and cytotoxicity screens of Wong et al. (2023).
# About 3,300 (8.5%) of roughly 39,000 compounds were called active. The full list was thinned out, with actives kept by preference.
# System: HepG2
# Assay: cytotoxicity call (relative viability < 0.9)
# Details: 10 µM
row,SMILES,cytotoxicity call
1,O=C(C[C@@H]1CC[C@@H]2[C@H](COC[C@@H](O)CN2C(=O)Nc2ccc(Cl)cc2)O1)NCCc1ccncc1,inactive
2,COc1ccc(S(=O)(=O)N(C)C[C@@H]2Oc3cc(C#CC4CCCC4)ccc3S(=O)(=O)N([C@H](C)CO)C[C@H]2C)cc1,inactive
3,N=C(N)Nc1nc(=O)c2ccccc2[nH]1,inactive
4,C[C@@H]1CN([C@H](C)CO)C(=O)c2cc(NC(=O)Nc3ccc(F)cc3)ccc2O[C@@H]1CN(C)Cc1ccc(Oc2ccccc2)cc1,active
5,C[C@H](CO)N1C[C@H](C)[C@H](CN(C)S(=O)(=O)c2ccc(Cl)cc2)OCCCC[C@H](C)Oc2ccc(NC(=O)c3ccccc3)cc2C1=O,inactive
6,C[C@@H]1CN([C@H](C)CO)C(=O)c2cccc(NC(=O)NC3CCCCC3)c2O[C@@H]1CN(C)Cc1ccc(Oc2ccccc2)cc1,inactive
7,COc1ccc(Sc2ccc(N(C(=O)c3ccccc3Cl)C(=O)c3ccccc3Cl)cc2C#N)cc1,active
8,C[C@@H]1CN([C@@H](C)CO)C(=O)Cc2cc(NS(C)(=O)=O)ccc2O[C@H]1CN(C)S(=O)(=O)c1cn(C)cn1,inactive
9,NCCC[C@H](NC(=O)[C@@H]1CCCN1C(=O)[C@@H]1CSSC[C@H](N)C(=O)N[C@@H](Cc2ccc(O)cc2)C(=O)N[C@@H](Cc2ccccc2)C(=O)N[C@@H](CCC(N)=O)C(=O)N[C@@H](CC(N)=O)C(=O)N1)C(=O)NCC(N)=O,active
10,Cc1ccc(S(=O)(=O)Nc2ccc3c(c2)C(=O)N([C@H](C)CO)C[C@@H](C)[C@@H](CN(C)Cc2ccc(C(F)(F)F)cc2)OCCCC[C@@H](C)O3)cc1,inactive
11,C[C@@H]1CCCCO[C@H](CN(C)Cc2ccncc2)[C@H](C)CN([C@@H](C)CO)C(=O)c2cc(NC(=O)Nc3cccc4ccccc34)ccc2O1,active
12,C[C@@H]1CCCCO[C@H](CN(C)CC2CC2)[C@H](C)CN([C@H](C)CO)C(=O)c2cc(NC(=O)Nc3ccc(C(F)(F)F)cc3)ccc2O1,active
13,C=C1CC[C@@H]2C(C)(C)CCC[C@@]2(C)[C@@H]1CC/C(C)=C/C(=O)OC,inactive
14,CCS(=O)(=O)Nc1ccc2c(c1)/C(=C(/Nc1ccc(CN3CCCCC3)cc1)c1ccccc1)C(=O)N2,active
15,Cc1ccc(S(=O)(=O)Nc2ccc3c(c2)C(=O)N([C@@H](C)CO)C[C@@H](C)[C@H](CN(C)C(=O)Nc2ccc(F)cc2)OCCCC[C@@H](C)O3)cc1,inactive
16,COc1ccc(S(=O)(=O)N(C)C[C@H]2Oc3ccc(NC(=O)C4CC4)cc3C(=O)N([C@@H](C)CO)C[C@@H]2C)cc1,active
17,C[C@@H]1CN([C@@H](C)CO)C(=O)c2cccc(NC(=O)c3ccc(-c4nccs4)cc3)c2O[C@@H]1CN(C)Cc1ccc(-c2ccccc2)cc1,active
18,Cc1n[nH]c(C)c1S(=O)(=O)N1CCCC1,inactive
19,C[C@H](CO)N1C[C@H](C)[C@H](CN(C)C(=O)Nc2ccc3c(c2)OCO3)Oc2ccc(N(C)C)cc2CC1=O,inactive
20,C[C@@H]1CN([C@@H](C)CO)C(=O)c2cc(NC(=O)Nc3ccccc3)ccc2O[C@@H](C)CCCCO[C@@H]1CN(C)C(=O)Nc1ccccc1,inactive
21,C[C@@H]1O[C@@H](O[C@@H]2[C@@H](O)[C@H](C)O[C@@H](OC[C@H]3O[C@@H](Oc4c(-c5ccc(O)cc5)oc5cc(O)cc(O)c5c4=O)[C@H](O)[C@@H](O)[C@H]3O)[C@@H]2O)[C@H](O)[C@H](O)[C@H]1O,inactive
22,CN1CCN(C(=O)C[C@H]2CC[C@H]3[C@H](COc4ccc(NC(=O)C5CCCCC5)cc4C(=O)N3C)O2)CC1,inactive
23,C/C=C/c1ccc(OC)cc1,inactive
24,COc1ccc(-c2cc(=O)c3c(OC)c(OC)c(OC)c(OC)c3o2)cc1OC,inactive
25,C[C@@H]1CCCCO[C@@H](CN(C)C(=O)C2CCCCC2)[C@H](C)CN([C@H](C)CO)C(=O)c2cc(NC(=O)c3ccccc3)ccc2O1,inactive

row,SMILES,cytotoxicity call
1,C[C@H](CO)N1C[C@H](C)[C@@H](CN(C)S(=O)(=O)c2ccc(Cl)cc2)OCCCC[C@H](C)Oc2ccc(NC(=O)Nc3ccc4c(c3)OCO4)cc2C1=O,inactive
2,COc1ccc(NC(=O)N(C)C[C@H]2OCCCC[C@H](C)Oc3ccc(NC(=O)CCC(F)(F)F)cc3C(=O)N([C@H](C)CO)C[C@@H]2C)cc1,inactive
3,C[C@@H]1CN([C@H](C)CO)C(=O)c2cc(NS(=O)(=O)c3ccc(Cl)cc3)ccc2O[C@H]1CN(C)Cc1ccc(C(F)(F)F)cc1,inactive
4,C[C@H]1CN([C@@H](C)CO)C(=O)c2c(c3ccccc3n2C)-c2ccccc2CO[C@H]1CN(C)S(=O)(=O)c1ccc(Cl)cc1,active
5,C[C@@H]1CN([C@@H](C)CO)C(=O)Cc2cc(NC(=O)Nc3ccc(C(F)(F)F)cc3)ccc2O[C@H]1CN(C)C(=O)Nc1ccc2c(c1)OCO2,inactive
6,C[C@H](CO)N1C[C@H](C)[C@H](CN(C)C(=O)Nc2ccc(C(F)(F)F)cc2)OCCCC[C@H](C)Oc2ccc(NS(=O)(=O)c3ccc(F)cc3)cc2C1=O,inactive
7,COc1ccccc1C#Cc1cnc2c(c1)C(=O)N([C@H](C)CO)C[C@@H](C)[C@@H](CN(C)S(=O)(=O)c1cn(C)cn1)O2,inactive
8,C[C@H]1CN([C@@H](C)CO)C(=O)c2cc(Br)cnc2O[C@H]1CN(C)S(=O)(=O)c1ccccc1,inactive
9,C[C@@H]1CCCCO[C@@H](CN(C)S(C)(=O)=O)[C@H](C)CN([C@@H](C)CO)C(=O)c2cc(NC(=O)Nc3ccc(C(F)(F)F)cc3)ccc2O1,inactive
10,C[C@@H]1CCCCO[C@H](CN(C)CC2CCCCC2)[C@H](C)CN([C@H](C)CO)C(=O)c2cc(NS(=O)(=O)c3ccccc3)ccc2O1,inactive
11,Cc1noc(C)c1NC(=O)Nc1ccc2c(c1)CC(=O)N([C@@H](C)CO)C[C@@H](C)[C@@H](CN(C)CC1CC1)O2,inactive
12,Cc1[nH]c2ncnn2c(=O)c1NS(C)(=O)=O,inactive
13,Cc1ccc(S(=O)(=O)N(C)C[C@H]2Oc3ccc(NS(=O)(=O)c4c(C)noc4C)cc3C(=O)N([C@H](C)CO)C[C@@H]2C)cc1,inactive
14,COC(=O)[C@H](Cc1ccccc1)N1CC2=C[C@@H](C3CC3)n3c(=O)n(C)c(=O)n3[C@H]2[C@@H]1[C@@H](O)CCn1cc(COc2ccccc2/C=C(C)/C=C/C(=O)NO)nn1,inactive
15,Cc1ccc(S(=O)(=O)Nc2ccc3c(c2)CC(=O)N([C@@H](C)CO)C[C@@H](C)[C@@H](CN(C)Cc2ccc(Oc4ccccc4)cc2)O3)cc1,inactive
16,COc1ccc(NC(=O)N2CCCCN3[C@H](COCCN(C)C)[C@H](c4ccc(C#Cc5ccccc5)cc4)[C@@H]3C2)cc1,active
17,Cc1ccc(S(=O)(=O)N(C)C[C@@H]2OCCCC[C@@H](C)Oc3ccc(NC(=O)Cc4ccccc4)cc3C(=O)N([C@H](C)CO)C[C@@H]2C)cc1,inactive
18,C[C@@H]1CN([C@@H](C)CO)C(=O)c2cc(NC(=O)C3CCCCC3)ccc2O[C@@H](C)CCCCO[C@H]1CN(C)C(=O)Nc1cccc2ccccc12,inactive
19,Cc1ccc(S(=O)(=O)Nc2ccc3c(c2)C(=O)N([C@@H](C)CO)C[C@@H](C)[C@H](CN(C)S(=O)(=O)c2ccc(C)cc2)OCCCC[C@@H](C)O3)cc1,active
20,C=CCOC(=O)[C@H]1[C@@H]2C(=O)O[C@@H](c3ccccc3)[C@@H](c3ccccc3)N2[C@@H](c2ccc(OCCOC(=O)[C@@H]3C[C@@H]4C(=O)NCC(=O)N4[C@@H]3c3cccc(OCCO)c3)cc2)[C@]12C(=O)Nc1ccc(I)cc12,inactive
21,CC1(C)[C@@H](O[C@H]2O[C@H](C(=O)O)[C@@H](O)[C@H](O)[C@H]2O[C@@H]2O[C@H](C(=O)O)[C@@H](O)[C@H](O)[C@H]2O)CC[C@]2(C)[C@H]3C(=O)C=C4[C@@H]5C[C@@](C)(C(=O)O)CC[C@]5(C)CC[C@@]4(C)[C@]3(C)CC[C@@H]12,inactive
22,COc1cc(Nc2ncc(F)c(Nc3ccc4c(n3)N(COP(=O)(O)O)C(=O)C(C)(C)O4)n2)cc(OC)c1OC,active
23,C[C@H](CO)N1C[C@H](C)[C@@H](CN(C)C(=O)Nc2cccc3ccccc23)Oc2ccc(NS(=O)(=O)c3ccc(Cl)cc3)cc2CC1=O,inactive
24,O=S(=O)(NCC[C@H]1CC[C@@H](NS(=O)(=O)c2ccccc2Cl)[C@H](CO)O1)c1ccc(F)cc1,inactive
25,C[C@@H]1CCCCO[C@H](CN(C)C(=O)C2CCCCC2)[C@H](C)CN([C@@H](C)CO)C(=O)c2cc(NC(=O)Nc3ccc(C(F)(F)F)cc3)ccc2O1,inactive
